# In the supplement of paper PMC8975748:
# Where a name gives a salt, the structure may show the parent alone.
# System: Saccharomyces cerevisiae BY4741 SeMeCo community
# Experiment: z-score of subpopulation abundance vs DMSO median, subpopulation auxotrophic for M; higher = larger share of this subpopulation than in DMSO controls
# Settings: 10 µM; 24 h; SM minimal medium; subpopulation (auxotrophy): M
# Summary of the method: (§1)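 A Saccharomyces cerevisiae BY4741 community carried four plasmids, each restoring one auxotrophy and encoding a distinct fluorescent protein. It was pre-grown overnight to OD600 1.0, diluted to 0.3, and 70 µl was added to 384-well plates acoustically predosed with library drugs (10 µM final), then grown 24 h in minimal SM medium. Cells were paraformaldehyde-fixed and imaged by automated confocal microscopy, with single-auxotroph fluorescent strains setting thresholds and autofluorescence correction. Each subpopulation's abundance was scored as a z-score against the vehicle-well median.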
row,Compound,z-score of subpopulation abundance
1,CC(=O)N1CCN(c2ccc(OCC3COC(Cn4ccnc4)(c4ccc(Cl)cc4Cl)O3)cc2)CC1 (configuration not stated) [Ketoconazole],-1.31
2,Cc1onc(-c2ccccc2)c1C(=O)N[C@@H]1C(=O)N2[C@@H]1SC(C)(C)[C@@H]2C(=O)O [Oxacillin sodium monohydrate],0.02
3,CC[C@H]1OC(=O)[C@H](C)[C@@H](O[C@H]2C[C@@](C)(OC)[C@@H](O)[C@H](C)O2)[C@H](C)[C@@H](O[C@@H]2O[C@H](C)C[C@H](N(C)C)[C@H]2O)[C@](C)(O)C[C@@H](C)C(=O)[C@H](C)[C@@H](O)[C@]1(C)O [Erythromycin thiocyanate],0.78
4,CCn1cc(C(=O)O)c(=O)c2cc(F)c(N3CCNC(C)C3)c(F)c21 (configuration not stated) [Lomefloxacin HCl],1.99
5,CNS(=O)(=O)CCc1ccc2[nH]cc(C3CCN(C)CC3)c2c1 [Naratriptan HCl],0.48
6,CO[C@@]1(NC(=O)CSC[C@@H](N)C(=O)O)C(=O)N2C(C(=O)O)=C(CSc3nnnn3C)CS[C@@H]21 [Cefminox Sodium],-0.58
7,CNCCCC1c2ccccc2C=Cc2ccccc21 [Protriptyline hydrochloride],-0.4
8,CC1CCc2c(N3CCC(O)CC3)c(F)cc3c(=O)c(C(=O)O)cn1c23 (configuration not stated) [Nadifloxacin],0.33
9,C[n+]1ccccc1/C=N/O [Pralidoxime chloride],1.37
10,Oc1ccc(Cl)c2cccnc12 [Cloxiquine],5.82
11,N[C@H]1CONC1=O [L-Cycloserine],-3.06
12,CCN(CC)CC#CCOC(=O)C(O)(c1ccccc1)C1CCCCC1 (configuration not stated) [Oxybutynin chloride],-0.21

# System: Saccharomyces cerevisiae BY4741 SeMeCo community
# Experiment: z-score of subpopulation abundance vs DMSO median, subpopulation auxotrophic for U; higher = larger share of this subpopulation than in DMSO controls
# Settings: 10 µM; 24 h; SM minimal medium; subpopulation (auxotrophy): U
# Summary of the method: as §1
row,Compound,z-score of subpopulation abundance
1,CN[C@@H]1[C@H](O[C@H]2[C@H](O[C@H]3[C@H](O)[C@@H](O)[C@H](NC(=N)N)[C@@H](O)[C@@H]3NC(=N)N)O[C@@H](C)[C@]2(O)CO)O[C@@H](CO)[C@H](O)[C@H]1O [Dihydrostreptomycin sulfate],0.78
2,C=CCc1ccc(O)c(-c2ccc(O)c(CC=C)c2)c1 [Honokiol],-1.32
3,COCCCN1CCC(NC(=O)c2cc(Cl)c(N)c3c2OCC3)CC1 [Prucalopride],0.73
4,COCC(=O)Nc1cc(Sc2ccccc2)ccc1N=C(NC(=O)OC)NC(=O)OC [Febantel],-1.73
5,Cc1ccsc1/C=C/C1=NCCCN1C [Morantel tartrate],0.23
6,CCn1cc(C(=O)O)c(=O)c2cc(F)c(N3CCNCC3)cc21 [Norfloxacin],-0.7
7,CC[C@H]1OC(=O)C[C@@H](O)[C@H](C)[C@@H](O[C@@H]2O[C@H](C)[C@@H](O[C@H]3C[C@@](C)(O)[C@@H](O)[C@H](C)O3)[C@H](N(C)C)[C@H]2O)[C@@H](CC=O)C[C@@H](C)C(=O)/C=C/C(C)=C/[C@@H]1CO[C@@H]1O[C@H](C)[C@@H](O)[C@@H](OC)[C@H]1OC [Tylosin],0.25
8,COC(=O)C1=C(C)NC(C)=C(C(=O)OC2CCCN(Cc3ccccc3)C2)C1c1cccc([N+](=O)[O-])c1 (configuration not stated) [Benidipine HCl],-1.06
9,CC1=C[C@H]2C(=O)O[C@H]3C[C@@H](C/C=C(\C)C[C@@H](C)/C=C/C=C4\CO[C@H](/C1=N\O)[C@@]42O)O[C@@]1(CC[C@H](C)[C@@H](C)O1)C3.CC[C@H]1O[C@]2(CC[C@@H]1C)C[C@@H]1C[C@@H](C/C=C(\C)C[C@@H](C)/C=C/C=C3\CO[C@@H]4/C(=N\O)C(C)=C[C@@H](C(=O)O1)[C@]34O)O2 [Milbemycin Oxime],-0.74
10,CC1=Nc2ccc(Cl)cc2S(=O)(=O)N1 [Diazoxide],0.16
11,O=C(O)c1cc(O)c2c(c1)[C@H]([C@H]1c3cc(C(=O)O)cc(O)c3C(=O)c3c(O[C@@H]4O[C@H](CO)[C@@H](O)[C@H](O)[C@H]4O)cccc31)c1cccc(O[C@@H]3O[C@H](CO)[C@@H](O)[C@H](O)[C@H]3O)c1C2=O [Sennoside A],0.7
12,Oc1ccc([C@H]2COc3cc(O)ccc3C2)cc1 [Equol],-0.12
13,COc1ccc2cc(CCC(C)=O)ccc2c1 [Nabumetone],0.54
14,CO/N=C(\C(=O)N[C@@H]1C(=O)N2C(C(=O)O)=C(CSc3nc(=O)c(O)nn3C)CS[C@H]12)c1csc(N)n1 [Ceftriaxone Sodium Trihydrate],0.09
15,CO/N=C(\C(=O)N[C@@H]1C(=O)N2C(C(=O)OC(C)OC(C)=O)=C(COC(N)=O)CS[C@H]12)c1ccco1 (some centres not stated) [Cefuroxime axetil],1.94
